PubChem BioAssay (Tox21)
Inconclusive results are not listed. Calls of active or inactive are those of the source. The call rests on the fitted dose curve; in most records, active means well fitted activation curve with a large enough effect in the signal ratio in the repeat runs, with a control signal flat (not every such curve was filed as active); inconclusive means weak or mixed curves; inactive means flat fitted curve, though single readings scatter; the % refers to the signal ratio.

Experiment: qHTS assay for small molecule activators of the heat shock response signaling pathway (AID 743210)
Details: HeLa HSE-bla reporter, beta-lactamase ratio, 5 h; series mostly up to 62.6 µM
How it was run: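 Beta-lactamase reporter read-out: FRET substrate fluorescence after 2.5 h at RT, following 5 h compound treatment at 37 C of HeLa cells carrying HSE-driven bla reporter; quantitative HTS format.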

Compound | outcome
C[Si]1(C)N[Si](C)(C)N[Si](C)(C)N1 | inactive
C[C@H]1O[C@H](O[C@H]2[C@H](O)[C@@H](O)[C@@H](O[C@H]3[C@H](O)[C@@H](O)[C@H](O)O[C@@H]3CO)O[C@@H]2CO)[C@H](O)[C@@H](O)[C@@H]1N[C@H]1C=C(CO)[C@@H](O)[C@H](O)[C@H]1O | inactive
CCCCCC1CCCC(=O)O1 (stereo unspecified) | inactive
Nc1cc(Cl)cc(S(=O)(=O)O)c1O | inactive
Cc1oc(=O)oc1CN1CCN(c2cc3c(cc2F)c(=O)c(C(=O)O)c2n3C(C)S2)CC1 (stereo unspecified) | inactive
COC(OC)C(C)c1ccccc1 (stereo unspecified) | inactive
CCNC(=O)/C=C/c1cccc(Br)c1 | inactive
N#CCCOCCOCCC#N | inactive
Nc1ccc(S(=O)(=O)NC(=O)c2ccccc2)cc1 | inactive
CCCOC(=O)CCCCC(=O)OCCC | inactive
COc1cc(C=O)ccc1OC(=O)C(C)C | inactive
CCC(O)C(C)(C)C (stereo unspecified) | inactive
O=C(O)c1c(Cl)ccc(Cl)c1Cl | inactive
CC(C)CCC(=O)CCC(C)C | inactive
Cc1cc(O)c2c(c1)C(=O)c1cccc(O)c1C2=O | inactive
O=[Si]=O | inactive
CCC(=O)OCCC(C)CCC=C(C)C (stereo unspecified) | inactive
C=CCOc1c(Br)cc(Br)cc1Br | inactive
C=CCOc1c(Br)cc(C(C)(C)c2cc(Br)c(OCC=C)c(Br)c2)cc1Br | inactive
COc1cc2c3cc1Oc1cc(ccc1O)C[C@@H]1c4c(cc(OC)c(O)c4Oc4ccc(cc4)C[C@@H]3N(C)CC2)CC[N+]1(C)C | inactive
Cc1ccccc1N1CCN(CCc2nnc3n2CCCC3)CC1 | inactive
